# Source: publication PMC4336329 (PLoS ONE, 2015)
# Hit rate of the full screen: of about 310,000 compounds, about 14,000 (4.5%) showed an effect of 50% or more. The effect is printed as a negative number. Shown is part of a subset that was picked to be rich in strong results.
# Molecular target: human ether-à-go-go-related gene (hERG) potassium channel (human, UniProt Q12809)
# Assay: primary screen, population patch clamp on CHO cells stably expressing hERG; higher = less effect of the substance
# 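Further: peak tail current of the secondary pulse compared with the same well before compound.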
# Chain of human ether-à-go-go-related gene (hERG) potassium channel (Q12809 whole entry, looked up): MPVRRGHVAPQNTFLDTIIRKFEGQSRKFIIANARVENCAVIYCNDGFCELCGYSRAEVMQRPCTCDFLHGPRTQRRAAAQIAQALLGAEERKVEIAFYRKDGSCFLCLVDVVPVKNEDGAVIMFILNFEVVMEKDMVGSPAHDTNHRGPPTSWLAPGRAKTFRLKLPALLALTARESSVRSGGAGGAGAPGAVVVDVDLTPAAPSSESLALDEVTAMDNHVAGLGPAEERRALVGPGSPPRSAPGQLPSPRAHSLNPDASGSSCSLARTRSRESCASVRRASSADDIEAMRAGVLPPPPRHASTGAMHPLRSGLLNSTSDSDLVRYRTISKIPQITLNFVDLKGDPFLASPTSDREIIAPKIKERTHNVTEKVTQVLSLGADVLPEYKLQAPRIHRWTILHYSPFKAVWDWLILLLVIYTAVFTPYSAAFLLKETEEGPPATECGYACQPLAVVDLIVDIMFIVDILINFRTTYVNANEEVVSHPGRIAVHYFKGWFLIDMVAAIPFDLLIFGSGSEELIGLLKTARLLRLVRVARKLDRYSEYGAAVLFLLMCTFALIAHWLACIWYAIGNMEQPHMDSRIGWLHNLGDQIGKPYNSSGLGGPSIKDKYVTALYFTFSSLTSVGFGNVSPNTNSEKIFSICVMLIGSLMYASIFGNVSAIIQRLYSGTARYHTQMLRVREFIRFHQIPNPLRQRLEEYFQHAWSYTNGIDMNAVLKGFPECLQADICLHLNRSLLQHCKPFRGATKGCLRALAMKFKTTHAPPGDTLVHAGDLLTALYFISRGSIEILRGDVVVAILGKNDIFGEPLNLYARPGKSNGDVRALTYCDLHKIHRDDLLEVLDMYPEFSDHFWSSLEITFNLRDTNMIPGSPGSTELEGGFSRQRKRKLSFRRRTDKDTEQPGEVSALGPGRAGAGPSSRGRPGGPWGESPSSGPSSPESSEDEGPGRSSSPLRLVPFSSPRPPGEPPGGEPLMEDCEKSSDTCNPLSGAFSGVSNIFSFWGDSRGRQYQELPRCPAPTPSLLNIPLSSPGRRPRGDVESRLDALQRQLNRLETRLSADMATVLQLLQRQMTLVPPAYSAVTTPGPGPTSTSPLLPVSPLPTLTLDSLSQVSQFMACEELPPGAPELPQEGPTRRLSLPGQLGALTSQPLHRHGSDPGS
row,Structure (SMILES),"hERG current change (%, negative = inhibition) at 10uM"
1,Cc1cccc(Cn2cccc2/C=C2/C(=N)N3C=CSC3=NC2=O)c1,-1.72%
2,COc1ccc(C(=O)NCCc2nc3cc([N+](=O)[O-])ccc3n2C)cc1,-39.9%
3,CCc1ccc2c(c1)c1nc(C)sc1n2CC,-5.89%
4,N#Cc1nc(COc2cccc(Cl)c2)oc1NCc1ccncc1,-73.7%
5,COc1ccc(N=C2SC(CC(=O)Nc3ccccc3)C(=O)N2CCN2CCOCC2)cc1 (stereo not drawn),-23.1%
6,CCN(Cc1ccccc1)S(=O)(=O)c1ccc(C(=O)N(CCCN(C)C)c2nc3cc4c(cc3s2)OCCO4)cc1.Cl,-27.5%
7,O=C(COc1ccc(-c2ccccc2)cc1)NNC(=O)Nc1ccccc1,-2.73%
8,CCn1ccnc1CN1CCCC(CO)(Cc2cccc(OC)c2)C1 (stereo not drawn),-17.7%
9,COc1ccc2c(-c3ccccc3)cc(N3CCOCC3)nc2c1.O=C(O)C(=O)O,3.22%
10,CCc1ccc(C(=O)N2CCC(c3nc4ccccc4s3)CC2)cc1,-71.9%
11,Cc1cc(NC2CCCCC2)n2c(n1)nc1ccccc12,-55.1%
12,CCCNC(=O)c1cccc(NC(=O)C(C)C)c1,-25.4%
13,CCOc1ccc(C(C(=O)Nc2ccc(F)cc2)N(C(=O)Cn2nnc3ccccc32)C2CC2)cc1 (stereo not drawn),-50.3%
14,CN(C)c1ccc(/C=C(\NC(=O)c2ccccc2)C(=O)NCc2cccnc2)cc1,-18.9%
15,COc1ccc(/C=C/C(=O)N(C)c2ccccc2C(=O)O)cc1,-4.18%
16,Cc1cc(S(=O)(=O)N2CCOCC2)c(C)s1,9.26%
17,CCCCn1c(SCC(=O)N(CC)C2CCS(=O)(=O)C2)nc2cc(S(N)(=O)=O)ccc21 (stereo not drawn),-5.49%
18,COc1ccc(CCN2CC(C(=O)N(C)Cc3ccc(C)o3)CCC2=O)cc1 (stereo not drawn),-6.77%
19,COCCN(Cc1cc2cc3c(cc2nc1Cl)OCO3)C(=O)Nc1ccc(OC)cc1,14.7%

row,Structure (SMILES),"hERG current change (%, negative = inhibition) at 10uM"
1,CC(C)n1cc(CN2CCCC(CO)(Cc3cccc(Cl)c3)C2)cn1 (stereo not drawn),-24%
2,Cc1cccc(C(=O)NCCN2CCCC2)c1.Cl,-0.337%
3,COc1ccc(OC)c(Nc2cc(C)nc3ccc(C)cc23)c1,-68.6%
4,COCC1CCCN(Cc2nc(-c3ccc4c(c3)OCO4)no2)C1 (stereo not drawn),-5.71%
5,CC1=CC(=C2C(=O)NC(=S)NC2=O)C=C(C(F)(F)F)N1CCc1ccccc1,12.9%
6,CCOc1ccc(S(=O)(=O)NCCC(=O)NCCc2ccc(C(C)C)cc2)cc1,3.89%
7,O=C(Nc1ccc(F)cc1)c1ccc2c(=O)n3c(nc2c1)CCCCC3,-51.8%
8,CC(Oc1ccc2c(-c3ccccc3)cc(=O)oc2c1)C(=O)N1CCC[C@@H]1C(N)=O (stereo partly drawn),1.14%
9,O=C(CCC(=O)NNC(=O)c1ccc([N+](=O)[O-])cc1)NCc1ccccc1,10.9%
10,Cc1cccc2cc(CN(CCN(C)C)C(=S)Nc3ccccc3)c(=O)[nH]c12,-24%
11,CCCn1c(SCC(=O)c2cc(OC)ccc2OC)nnc1-c1ccco1,-12.5%
12,Cl.N=c1sccn1CC(=O)Nc1ccccc1-c1ccccc1,-2.05%
13,COCCCNc1ncnc2sc3c(c12)CCC(C)C3 (stereo not drawn),-24.5%
14,CC1(CC(=O)N/N=C/c2cc3c(cc2Br)OCO3)OCCO1,15.5%
15,N#Cc1nc(-c2ccc(OCc3ccccc3)cc2)oc1NCc1ccco1,7.75%
16,COCCn1c(-c2cccs2)csc1=Nc1cccnc1,-15.3%
17,O=C1CCC(C(=O)N2CCCC(C(=O)c3ccc4c5c(cccc35)CC4)C2)=NN1 (stereo not drawn),-17.9%
18,N=c1c2c3c(sc2ncn1CCCN1CCOCC1)CCCCC3,-51.2%
19,CC1CCN(S(=O)(=O)c2ccc(C(=O)NC3CCS(=O)(=O)C3)cc2)CC1 (stereo not drawn),-5.94%

row,Structure (SMILES),"hERG current change (%, negative = inhibition) at 10uM"
1,O=C(Nc1c(C(=O)N2CCOCC2)cnn1-c1ccccc1)c1ccc(F)cc1,13.8%
2,O=C(Nc1ccnn1C1CCN(C2CCC2)CC1)c1cccc(F)c1,-12.5%
3,CCOC(=O)c1ccc(S(=O)(=O)NNC(=O)COc2ccccc2C)cc1,27.5%
4,O=C(CN(Cc1ccco1)C(=O)CNS(=O)(=O)c1ccc(F)cc1)NCc1ccco1,-8.87%
5,Cc1[nH][nH]c(=O)c1C=Nc1ccc(C(F)(F)F)cc1,17.4%
6,CCCCN(CCCC)CC(O)COc1ccc(Br)cc1 (stereo not drawn),-74.4%
7,COc1ccc(C)cc1-n1nnnc1SCc1csc(C)n1,-16.2%
8,Cn1ccnc1C(=O)C1CCCN(Cc2cn[nH]c2-c2ccc(-c3ccccc3)cc2)C1 (stereo not drawn),-67.9%
9,COC(=O)c1ccc(NC(=O)CSc2nn3c(=O)c(C)nnc3s2)cc1,7.44%
10,Cc1ccc(S(=O)(=O)N2CCOC2CNC(=O)C(=O)NCCc2ccccc2)cc1 (stereo not drawn),-25.6%
11,Cc1ccc(S(=O)(=O)N2CCN(C(=O)CCC(=O)N3CCc4ccccc43)CC2)cc1,-62.2%
12,C=C(C)CCC(C)N1CCC(n2nccc2NC(=O)CCCc2ccccc2)CC1 (stereo not drawn),-74.2%
13,Cc1csc(N2CCCC2c2nc3cc(Cl)c(N4CCCCC4)cc3n2CCOCCO)n1 (stereo not drawn),-47.3%
14,CCn1cc(C(=O)NCc2ccco2)c(=O)c2cc(S(=O)(=O)N3CCC(C)CC3)ccc21,-36.5%
15,CC1(C)Cc2c(cnn2-c2ccc(F)cc2)C(NC(=O)CCCN2CCCCC2=O)C1 (stereo not drawn),2.89%
16,CCc1nnc(NC(=O)CSc2nnc(-c3ccoc3C)n2-c2ccc(C)cc2)s1,-26.4%
17,CS(=O)(=O)n1nc(-c2ccco2)nc1N,20.3%
18,CO/N=C(\Cn1ncc(N2CCCC2)c(Br)c1=O)c1ccc(Cl)cc1,-57.5%
19,CSc1ccc(CN2CCC(n3nccc3NC(=O)C3CCOC3)CC2)cc1 (stereo not drawn),-67.8%
